Source: PubChem BioAssay (EPA / NIEHS)
Calls of active or inactive are those of the source. Rule for the calls: active = hit-call score of the fitted dose curve at least 0.9, where 1 is the maximum; inactive = score below 0.9.

test: APR_HepG2_MitoticArrest_1hr: Apredica 1-hour HepG2 Assay for Mitotic Arrest (AID 2282672); settings: high-content imaging, actives raise or lower the signal
Method: APR_HepG2_1hr is a cell-based, multiplexed-readout assay that uses HepG2, a human liver cell line, with measurements taken at 1 hour after chemical dosing in a 384-well plate.APR_HepG2_MitoticArrest_1hr is one of 10 assay component(s) measured or calculated from the APR_HepG2_1hr assay. It is designed to make measurements of cell phenotype, a form of morphology reporter, as detected with fluorescence intensity signals by HCS Fluorescent Imaging technology.Data from the assay component APR_HepG2_MitoticArrest_1hr was analyzed into 1 assay endpoint. This assay endpoint, APR_HepG2_MitoticArrest_1hr, was analyzed with bidirectional fitting relative to DMSO as the negative control and baseline of activity. Using a type of morphology reporter, measures of protein for gain or loss-of-signal activity can be used to understand the signaling at the pathway-level as they relate to the gene . Furthermore, this assay endpoint can be referred to as a primary readout, because this assay has produced multiple assay endpoints where this one serves a signaling function. To generalize the intended target to other relatable targets, this assay endpoint is annotated to the cell cycle intended target family, where the subfamily is arrest.
Cells were treated with dimethyl sulfoxide (DMSO) as a solvent control at a final concentration of 0.5% v/v or with compounds in DMSO with a resulting final DMSO concentration of 0.5% v/v. Compound treatment was done at concentrations of 0.39, 0.78, 1.56, 3.12, 6.24, 12.5, 25, 50, 100, and 200 uM in duplicate on each plate. Cells were treated with compounds for 1, 24, or 72 hr. Carbonyl […] m-chloro-phenylhydrazone (CCCP) and taxol were used as positive controls for mitochondrial function and cytoskeletal stability, respectively; DMSO served as the negative control for this experiment. Cells were fixed by the direct addition of 50 uL formaldehyde in Hank's Balanced Salt Solution (HBSS) to a final concentration of 3.7%. After incubation in the fixation medium for 30 min at room temperature (293-298 K), cells were rinsed twice with HBSS and treated with cell permeabilization buffer (16 uL of 0.5% Triton X-100) for 10 min at room temperature (293-298 K) before labeling. For mitochondrial membrane potential and mitochondrial measurements, pre-fixed cells were incubated with 50 uL of MitoTracker Red CMXRos (Invitrogen) at a concentration of 250 nM for 30 min before fixation. In the remaining cases, post-fixed cells were labeled by incubation with a multiplexed mixture of primary antibodies in HBSS for 60 min at room temperature (293-298 K) to detect immunoreactivity of c-Jun (1:500), phospho-histone H3 (1:100), phospho-histone H2A.x (1:200), p53 (1:400), alpha-tubulin (1:200) and Hoechst 33342 (2 ug/mL). Cells were labeled for multiplexed imaging on two separate plates: a) Hoechst 33342, MitoTracker Red, phospho-histone H3, and alpha-tubulin, and b) Hoechst 33342, phospho-histone H2A.x, and c-Jun. A final rinse with HBSS (50 uL) was performed before analysis. The primary and secondary antibodies for the proteins were phospho-histone H3 (rabbit anti-phospho-histone H3 and FITC-donkey anti-rabbit IgG), phospho-histone H2A.x (mouse anti-phospho-histone H2A.x and FITC-donkey anti-mouse IgG), c-Jun (rabbit anti-phospho-c-Jun and Cy3-donkey anti-rabbit IgG), p53 (sheep anti-p53 and Cy5-donkey anti-sheep IgG), alpha-tubulin (mouse anti-alpha-tubulin and Cy5-donkey anti-mouse IgG). These antibodies are available as the CellCiphr HepG2 assay kit (Millipore).Digital images of each well were captured using a Cellomics ArrayScan VTI (Thermo Scientific Cellomics) (0.8 NA objective, 0.63x optical coupler, and XF-93 filter set) at 20x magnification. The images were acquired using the autofocus feature of the ArrayScan instrument, which entails the following steps. First, the camera focuses on channel 1 (Hoechst 33342), where nuclei are identified. Second, a Z offset of 1 um is used for capturing mitochondria (MitoTracker Red). […]

| SMILES | outcome | AC50 |
| --- | --- | --- |
| CNC(=O)/C=C(\C)OP(=O)(OC)OC | inactive | – |
| CNC(=O)CSP(=S)(OC)OC | inactive | – |
| COP(=O)(OC)OC=C(Cl)Cl | inactive | – |
| CNC(=O)Oc1ccccc1OC(C)C | inactive | – |
| CNC(=O)Oc1cccc(N=CN(C)C)c1 | inactive | – |
| CCCN(CCOc1c(Cl)cc(Cl)cc1Cl)C(=O)n1ccnc1 | inactive | – |
| CC(C)(C)C(O)/C(=C\c1ccc(Cl)cc1Cl)n1cncn1 (stereo not given) | inactive | – |
| [2H]C1([2H])[n+]2ccccc2-c2cccc[n+]2C1([2H])[2H] | inactive | – |
| CC1(C)C(C=C(Cl)Cl)C1C(=O)OC(C#N)c1ccc(F)c(Oc2ccccc2)c1 (stereo not given) | inactive | – |
| CC1(c2ccc(Oc3ccccc3)cc2)OC(=O)N(Nc2ccccc2)C1=O (stereo not given) | inactive | – |
| ClC1C(Cl)C(Cl)C(Cl)C(Cl)C1Cl (stereo not given) | inactive | – |
| O=S1OCC2C(CO1)C1(Cl)C(Cl)=C(Cl)C2(Cl)C1(Cl)Cl (stereo not given) | inactive | – |
| CC(C)(C)C(O)C(Oc1ccc(Cl)cc1)n1cncn1 (stereo not given) | inactive | – |
| CCN(CC)C(=O)SCc1ccc(Cl)cc1 | inactive | – |
| O=C(O)COc1ccc(Cl)cc1Cl | inactive | – |
| OCCOc1ccccc1 | inactive | – |
| C#CCN1C(=O)COc2cc(F)c(N3C(=O)C4=C(CCCC4)C3=O)cc21 | inactive | – |
| O=[N+]([O-])/N=C1\NCCN1Cc1ccc(Cl)nc1 | inactive | – |
| Oc1cc(Cl)ccc1Oc1ccc(Cl)cc1Cl | inactive | – |
| Clc1ccccc1-c1nnc(-c2ccccc2Cl)nn1 | inactive | – |

| SMILES | outcome | AC50 |
| --- | --- | --- |
| CCc1ccc(C(=O)NN(C(=O)c2cc(C)cc(C)c2)C(C)(C)C)cc1 | inactive | – |
| COC(=O)c1ccccc1S(=O)(=O)NC(=O)Nc1nc(C)nc(OC)n1 | inactive | – |
| CCC(C)(C)C(=O)OC1=C(c2ccc(Cl)cc2Cl)C(=O)OC12CCCCC2 | inactive | – |
| CN1CSC(=S)N(C)C1 | inactive | – |
| CCC(C)Nc1c([N+](=O)[O-])cc(C(C)(C)C)cc1[N+](=O)[O-] (stereo not given) | inactive | – |
| COc1cc(OC)nc(NC(=O)NS(=O)(=O)c2cc(NC=O)ccc2C(=O)N(C)C)n1 | inactive | – |
| COP(=S)(OC)Oc1ccc([N+](=O)[O-])cc1 | inactive | – |
| COP(=S)(OC)Oc1ccc(SC)c(C)c1 | inactive | – |
| C[C@H]1[C@H](c2ccc(Cl)cc2)SC(=O)N1C(=O)NC1CCCCC1 | inactive | – |
| CCOC1Oc2ccc(OS(C)(=O)=O)cc2C1(C)C (stereo not given) | inactive | – |
| O=C(NC(=O)c1c(F)cccc1F)Nc1ccc(OC(F)(F)C(F)OC(F)(F)F)c(Cl)c1 (stereo not given) | inactive | – |
| COC(=O)c1ccccc1S(=O)(=O)NC(=O)N(C)c1nc(C)nc(OC)n1 | inactive | – |
| CC(C)N(C(=O)COc1nnc(C(F)(F)F)s1)c1ccc(F)cc1 | inactive | – |
| Oc1ccc(Cl)cc1Cc1ccccc1 | inactive | – |
| CC(C)OC(=O)Nc1cccc(Cl)c1 | inactive | – |
| CCC(C)(NC(=O)c1cc(Cl)c(C)c(Cl)c1)C(=O)CCl (stereo not given) | inactive | – |
| Cc1cc(C)nc(NC(=O)NS(=O)(=O)c2ccccc2C(=O)OC2COC2)n1 | inactive | – |
| O=C1c2ccccc2C(=O)N1SC(Cl)(Cl)Cl | inactive | – |
| N#Cc1c(Cl)c(Cl)c(Cl)c(C#N)c1Cl | – | 8.28 µM (active) |
| COC(=O)c1ccccc1CS(=O)(=O)NC(=O)Nc1nc(OC)cc(OC)n1 | inactive | – |
